# ChEMBL document CHEMBL1961873, “Compounds: GSK PKIS; Assays: Nanosyn kinase panel” (2012)
# Columns and labels:
# [1] = target: Dual specificity protein kinase TTK (Homo sapiens) (UniProt P33981); conditions: at 0.1 µM
# [2] = system: Receptor-type tyrosine-protein kinase FLT3 (Homo sapiens), P36888 [D835Y]; conditions: at 1 µM
# [3] = target: Vascular endothelial growth factor receptor 3 (Homo sapiens) (UniProt P35916); conditions: at 0.1 µM
# [4] = target: Vascular endothelial growth factor receptor 3 (Homo sapiens) (UniProt P35916); conditions: at 1 µM
# [5] = target: Macrophage colony-stimulating factor 1 receptor (Homo sapiens) (UniProt P07333); conditions: at 0.1 µM
# Macrophage colony-stimulating factor 1 receptor (Homo sapiens), sequence (P07333 whole entry): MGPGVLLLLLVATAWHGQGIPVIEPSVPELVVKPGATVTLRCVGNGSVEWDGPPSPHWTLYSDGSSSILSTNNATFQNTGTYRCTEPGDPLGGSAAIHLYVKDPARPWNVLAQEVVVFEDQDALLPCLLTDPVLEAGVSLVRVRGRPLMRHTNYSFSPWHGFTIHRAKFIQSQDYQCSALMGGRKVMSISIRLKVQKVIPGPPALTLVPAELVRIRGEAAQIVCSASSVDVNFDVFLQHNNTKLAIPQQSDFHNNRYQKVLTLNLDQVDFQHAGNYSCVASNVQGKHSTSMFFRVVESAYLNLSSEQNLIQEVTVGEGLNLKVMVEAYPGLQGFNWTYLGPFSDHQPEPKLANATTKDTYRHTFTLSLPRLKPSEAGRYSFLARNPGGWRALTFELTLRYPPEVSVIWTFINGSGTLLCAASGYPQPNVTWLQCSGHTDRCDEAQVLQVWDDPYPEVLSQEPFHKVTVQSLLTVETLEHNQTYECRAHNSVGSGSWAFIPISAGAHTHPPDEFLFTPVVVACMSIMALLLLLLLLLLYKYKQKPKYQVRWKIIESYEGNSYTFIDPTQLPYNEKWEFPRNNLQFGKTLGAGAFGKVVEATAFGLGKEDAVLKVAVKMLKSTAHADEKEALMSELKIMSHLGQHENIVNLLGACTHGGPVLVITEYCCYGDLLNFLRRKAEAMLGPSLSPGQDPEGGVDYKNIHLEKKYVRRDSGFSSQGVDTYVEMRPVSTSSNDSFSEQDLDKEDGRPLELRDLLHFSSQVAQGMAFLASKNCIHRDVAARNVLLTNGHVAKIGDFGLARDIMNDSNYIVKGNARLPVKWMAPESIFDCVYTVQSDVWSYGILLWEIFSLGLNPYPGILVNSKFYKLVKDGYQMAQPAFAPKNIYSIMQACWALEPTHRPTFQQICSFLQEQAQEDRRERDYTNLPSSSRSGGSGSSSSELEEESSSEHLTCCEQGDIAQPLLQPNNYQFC
# [6] = target: Macrophage colony-stimulating factor 1 receptor (Homo sapiens) (UniProt P07333); conditions: at 1 µM
# [7] = target: Tyrosine-protein kinase Fyn (Homo sapiens) (UniProt P06241); conditions: at 0.1 µM
# [8] = target: Tyrosine-protein kinase Fyn (Homo sapiens) (UniProt P06241); conditions: at 1 µM
# [9] = target: Tyrosine-protein kinase HCK (Homo sapiens) (UniProt P08631); conditions: at 0.1 µM
# [10] = target: Tyrosine-protein kinase HCK (Homo sapiens) (UniProt P08631); conditions: at 1 µM
# [11] = target: Insulin-like growth factor 1 receptor (Homo sapiens) (UniProt P08069); conditions: at 0.1 µM
# Insulin-like growth factor 1 receptor (Homo sapiens), sequence (P08069 31-736 limits assumed): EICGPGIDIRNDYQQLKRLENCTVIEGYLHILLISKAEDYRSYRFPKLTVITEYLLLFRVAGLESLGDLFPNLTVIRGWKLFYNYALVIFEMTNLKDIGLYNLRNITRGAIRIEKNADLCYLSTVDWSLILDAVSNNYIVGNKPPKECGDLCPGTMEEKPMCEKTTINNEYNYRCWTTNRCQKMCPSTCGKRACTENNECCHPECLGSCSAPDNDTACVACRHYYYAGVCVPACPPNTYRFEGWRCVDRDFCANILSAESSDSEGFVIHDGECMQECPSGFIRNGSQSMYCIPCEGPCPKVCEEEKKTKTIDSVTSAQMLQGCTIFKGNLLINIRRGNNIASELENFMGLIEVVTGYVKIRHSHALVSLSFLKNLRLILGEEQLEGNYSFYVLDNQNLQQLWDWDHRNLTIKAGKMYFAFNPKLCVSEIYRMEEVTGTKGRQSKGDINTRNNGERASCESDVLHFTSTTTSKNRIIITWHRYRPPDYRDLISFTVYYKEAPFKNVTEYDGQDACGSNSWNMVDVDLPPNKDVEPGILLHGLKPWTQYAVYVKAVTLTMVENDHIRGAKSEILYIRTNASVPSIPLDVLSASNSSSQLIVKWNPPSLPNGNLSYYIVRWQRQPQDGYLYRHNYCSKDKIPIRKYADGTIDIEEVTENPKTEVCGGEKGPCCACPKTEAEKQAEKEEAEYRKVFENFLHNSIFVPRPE
# Insulin-like growth factor 1 receptor (Homo sapiens), sequence (P08069 741-1367 limits assumed): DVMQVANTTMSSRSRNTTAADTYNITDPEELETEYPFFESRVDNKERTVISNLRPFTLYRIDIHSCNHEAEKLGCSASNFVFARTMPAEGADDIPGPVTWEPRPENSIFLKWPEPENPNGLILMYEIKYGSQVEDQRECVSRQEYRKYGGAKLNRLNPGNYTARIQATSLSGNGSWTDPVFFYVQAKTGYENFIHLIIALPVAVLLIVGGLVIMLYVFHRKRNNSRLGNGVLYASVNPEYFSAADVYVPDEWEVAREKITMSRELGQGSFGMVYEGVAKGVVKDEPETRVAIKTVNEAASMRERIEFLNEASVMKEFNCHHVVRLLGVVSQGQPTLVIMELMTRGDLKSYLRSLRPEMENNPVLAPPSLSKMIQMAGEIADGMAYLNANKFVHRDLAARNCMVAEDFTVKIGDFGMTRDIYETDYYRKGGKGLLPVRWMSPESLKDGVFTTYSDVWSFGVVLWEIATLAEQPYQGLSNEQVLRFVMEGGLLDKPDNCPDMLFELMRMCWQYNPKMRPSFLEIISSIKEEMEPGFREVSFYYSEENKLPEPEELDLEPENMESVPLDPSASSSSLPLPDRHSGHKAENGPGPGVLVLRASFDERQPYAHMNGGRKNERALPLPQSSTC
# [12] = target: Insulin-like growth factor 1 receptor (Homo sapiens) (UniProt P08069); conditions: at 1 µM
# [13] = target: Insulin receptor (Homo sapiens) (UniProt P06213); conditions: at 0.1 µM
# [14] = target: Insulin receptor (Homo sapiens) (UniProt P06213); conditions: at 1 µM
# [15] = target: Insulin receptor-related protein (Homo sapiens) (UniProt P14616); conditions: at 0.1 µM
# [16] = target: Insulin receptor-related protein (Homo sapiens) (UniProt P14616); conditions: at 1 µM
# [17] = target: Tyrosine-protein kinase ITK/TSK (Homo sapiens) (UniProt Q08881); conditions: at 0.1 µM
# Tyrosine-protein kinase ITK/TSK (Homo sapiens), sequence (Q08881 whole entry): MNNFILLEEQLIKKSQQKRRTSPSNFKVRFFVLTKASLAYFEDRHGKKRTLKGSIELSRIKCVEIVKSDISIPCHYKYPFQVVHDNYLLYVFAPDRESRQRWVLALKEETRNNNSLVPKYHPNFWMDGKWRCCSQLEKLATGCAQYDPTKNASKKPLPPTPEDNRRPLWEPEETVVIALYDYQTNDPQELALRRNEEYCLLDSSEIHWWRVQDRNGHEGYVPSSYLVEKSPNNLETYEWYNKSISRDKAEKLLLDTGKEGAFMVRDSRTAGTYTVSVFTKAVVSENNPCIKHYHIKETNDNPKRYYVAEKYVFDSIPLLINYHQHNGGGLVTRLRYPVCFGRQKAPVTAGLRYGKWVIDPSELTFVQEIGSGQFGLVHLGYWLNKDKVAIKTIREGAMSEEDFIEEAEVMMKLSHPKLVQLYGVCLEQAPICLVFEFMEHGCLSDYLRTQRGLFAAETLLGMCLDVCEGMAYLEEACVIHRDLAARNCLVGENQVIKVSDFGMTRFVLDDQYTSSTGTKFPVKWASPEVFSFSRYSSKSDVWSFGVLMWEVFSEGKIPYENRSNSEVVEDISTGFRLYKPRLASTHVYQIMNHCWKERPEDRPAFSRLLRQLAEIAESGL
# [18] = target: Tyrosine-protein kinase ITK/TSK (Homo sapiens) (UniProt Q08881); conditions: at 1 µM
# [19] = target: Tyrosine-protein kinase JAK1 (Homo sapiens) (UniProt P23458); conditions: at 0.1 µM
# [20] = target: Tyrosine-protein kinase JAK1 (Homo sapiens) (UniProt P23458); conditions: at 1 µM
# [21] = target: Tyrosine-protein kinase JAK2 (Homo sapiens) (UniProt O60674); conditions: at 0.1 µM
# [22] = target: Tyrosine-protein kinase JAK2 (Homo sapiens) (UniProt O60674); conditions: at 1 µM
# [23] = target: Tyrosine-protein kinase JAK3 (Homo sapiens) (UniProt P52333); conditions: at 0.1 µM
# [24] = target: Tyrosine-protein kinase JAK3 (Homo sapiens) (UniProt P52333); conditions: at 1 µM
# [25] = target: Vascular endothelial growth factor receptor 2 (Homo sapiens) (UniProt P35968); conditions: at 0.1 µM
# [26] = target: Vascular endothelial growth factor receptor 2 (Homo sapiens) (UniProt P35968); conditions: at 1 µM
# [27] = target: Mast/stem cell growth factor receptor Kit (Homo sapiens) (UniProt P10721); conditions: at 0.1 µM
# [28] = target: Mast/stem cell growth factor receptor Kit (Homo sapiens) (UniProt P10721); conditions: at 1 µM
# [29] = system: Mast/stem cell growth factor receptor Kit (Homo sapiens), P10721 [D816V]; conditions: at 0.1 µM
# [30] = system: Mast/stem cell growth factor receptor Kit (Homo sapiens), P10721 [D816V]; conditions: at 1 µM
# [31] = system: Mast/stem cell growth factor receptor Kit (Homo sapiens), P10721 [T670I]; conditions: at 0.1 µM
# [32] = system: Mast/stem cell growth factor receptor Kit (Homo sapiens), P10721 [T670I]; conditions: at 1 µM
# [33] = system: Mast/stem cell growth factor receptor Kit (Homo sapiens), P10721 [V560G]; conditions: at 0.1 µM
# [34] = system: Mast/stem cell growth factor receptor Kit (Homo sapiens), P10721 [V560G]; conditions: at 1 µM
# [35] = target: Tyrosine-protein kinase Lck (Homo sapiens) (UniProt P06239); conditions: at 0.1 µM
# [36] = target: Tyrosine-protein kinase Lck (Homo sapiens) (UniProt P06239); conditions: at 1 µM
# [37] = target: Leukocyte tyrosine kinase receptor (Homo sapiens) (UniProt P29376); conditions: at 0.1 µM
# [38] = target: Leukocyte tyrosine kinase receptor (Homo sapiens) (UniProt P29376); conditions: at 1 µM
# [39] = target: Tyrosine-protein kinase Lyn (Homo sapiens) (UniProt P07948); conditions: at 0.1 µM
# Tyrosine-protein kinase Lyn (Homo sapiens), sequence (P07948 2-512 limits assumed): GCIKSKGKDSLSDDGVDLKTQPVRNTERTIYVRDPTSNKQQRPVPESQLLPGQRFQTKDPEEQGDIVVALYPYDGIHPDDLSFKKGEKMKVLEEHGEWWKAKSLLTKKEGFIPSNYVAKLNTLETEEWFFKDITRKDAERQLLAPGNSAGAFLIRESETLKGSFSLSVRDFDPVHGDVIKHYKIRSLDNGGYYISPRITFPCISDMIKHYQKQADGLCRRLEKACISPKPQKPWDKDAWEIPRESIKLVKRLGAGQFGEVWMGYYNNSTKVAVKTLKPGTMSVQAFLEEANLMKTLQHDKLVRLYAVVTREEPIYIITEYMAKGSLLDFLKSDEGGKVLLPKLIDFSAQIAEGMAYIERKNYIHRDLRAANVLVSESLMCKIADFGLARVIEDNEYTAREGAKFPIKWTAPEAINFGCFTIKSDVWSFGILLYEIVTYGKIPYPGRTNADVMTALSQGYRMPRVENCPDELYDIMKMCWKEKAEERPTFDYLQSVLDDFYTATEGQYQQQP
# [40] = target: Tyrosine-protein kinase Lyn (Homo sapiens) (UniProt P07948); conditions: at 1 µM
# [41] = target: Tyrosine-protein kinase Lyn (Homo sapiens) (UniProt P07948); conditions: at 0.1 µM; remark: listed apart in the source
# [42] = target: Tyrosine-protein kinase Lyn (Homo sapiens) (UniProt P07948); conditions: at 1 µM; remark: listed apart in the source
# [43] = target: Tyrosine-protein kinase Mer (Homo sapiens) (UniProt Q12866); conditions: at 0.1 µM
# [44] = target: Tyrosine-protein kinase Mer (Homo sapiens) (UniProt Q12866); conditions: at 1 µM
# [45] = target: Hepatocyte growth factor receptor (Homo sapiens) (UniProt P08581); conditions: at 0.1 µM
# [46] = target: Hepatocyte growth factor receptor (Homo sapiens) (UniProt P08581); conditions: at 1 µM
# [47] = target: Muscle, skeletal receptor tyrosine-protein kinase (Homo sapiens) (UniProt O15146); conditions: at 0.1 µM
# [48] = target: Muscle, skeletal receptor tyrosine-protein kinase (Homo sapiens) (UniProt O15146); conditions: at 1 µM
# [49] = target: Platelet-derived growth factor receptor alpha (Homo sapiens) (UniProt P16234); conditions: at 0.1 µM
# Platelet-derived growth factor receptor alpha (Homo sapiens), sequence (P16234 whole entry): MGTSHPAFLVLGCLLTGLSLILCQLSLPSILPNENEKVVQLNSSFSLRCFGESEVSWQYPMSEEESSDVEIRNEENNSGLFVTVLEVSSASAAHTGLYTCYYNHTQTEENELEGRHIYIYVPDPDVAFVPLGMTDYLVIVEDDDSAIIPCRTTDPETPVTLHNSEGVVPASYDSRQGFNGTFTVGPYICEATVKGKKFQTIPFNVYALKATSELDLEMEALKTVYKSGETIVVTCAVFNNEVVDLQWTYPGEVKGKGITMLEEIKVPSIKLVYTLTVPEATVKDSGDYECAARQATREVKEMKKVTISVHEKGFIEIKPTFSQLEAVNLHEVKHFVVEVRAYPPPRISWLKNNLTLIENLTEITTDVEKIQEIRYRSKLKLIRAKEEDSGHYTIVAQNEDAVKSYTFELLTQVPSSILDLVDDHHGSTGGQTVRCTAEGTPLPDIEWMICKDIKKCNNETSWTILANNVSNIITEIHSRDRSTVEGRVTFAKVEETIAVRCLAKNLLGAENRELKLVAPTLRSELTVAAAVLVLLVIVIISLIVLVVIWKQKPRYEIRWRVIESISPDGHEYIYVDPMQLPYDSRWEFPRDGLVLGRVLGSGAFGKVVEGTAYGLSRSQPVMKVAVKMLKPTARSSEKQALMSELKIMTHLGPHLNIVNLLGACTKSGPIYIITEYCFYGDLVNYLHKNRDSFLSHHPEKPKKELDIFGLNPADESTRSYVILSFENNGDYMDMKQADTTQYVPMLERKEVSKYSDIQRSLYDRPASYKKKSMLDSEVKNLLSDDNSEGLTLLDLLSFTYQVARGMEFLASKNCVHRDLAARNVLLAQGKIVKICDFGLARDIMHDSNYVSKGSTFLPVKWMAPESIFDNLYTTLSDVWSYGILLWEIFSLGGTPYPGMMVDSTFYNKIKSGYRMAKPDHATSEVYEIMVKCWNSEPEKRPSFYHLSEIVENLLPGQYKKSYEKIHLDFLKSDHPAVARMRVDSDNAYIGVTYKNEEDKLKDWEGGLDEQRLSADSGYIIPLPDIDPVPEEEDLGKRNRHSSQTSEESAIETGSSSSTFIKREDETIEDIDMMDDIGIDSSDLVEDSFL
# [50] = target: Platelet-derived growth factor receptor alpha (Homo sapiens) (UniProt P16234); conditions: at 1 µM
# [51] = system: Platelet-derived growth factor receptor alpha (Homo sapiens), P16234 [D842V]; conditions: at 0.1 µM
# Platelet-derived growth factor receptor alpha (Homo sapiens), P16234 [D842V], sequence (P16234 whole entry D842V): as the sequence (P16234 whole entry) above, with D842V counted along it
# [52] = system: Platelet-derived growth factor receptor alpha (Homo sapiens), P16234 [D842V]; conditions: at 1 µM
# [53] = system: Platelet-derived growth factor receptor alpha (Homo sapiens), P16234 [T674I]; conditions: at 0.1 µM
# Platelet-derived growth factor receptor alpha (Homo sapiens), P16234 [T674I], sequence (P16234 whole entry T674I): as the sequence (P16234 whole entry) above, with T674I counted along it
# [54] = system: Platelet-derived growth factor receptor alpha (Homo sapiens), P16234 [T674I]; conditions: at 1 µM
# [55] = system: Platelet-derived growth factor receptor alpha (Homo sapiens), P16234 [V561D]; conditions: at 0.1 µM
# Platelet-derived growth factor receptor alpha (Homo sapiens), P16234 [V561D], sequence (P16234 whole entry V561D): as the sequence (P16234 whole entry) above, with V561D counted along it
# [56] = system: Platelet-derived growth factor receptor alpha (Homo sapiens), P16234 [V561D]; conditions: at 1 µM
structure (smiles),measurement,setting,value
CNC(=O)Oc1cc(C)c(/C=C/c2cncc(C(=O)NC)c2)c(C)c1,inhibition,[1],3.53%
same,inhibition,[2],-6.68%
same,inhibition,[3],2.38%
same,inhibition,[4],3.06%
same,inhibition,[5],4.08%
same,inhibition,[6],28.3%
same,inhibition,[7],4.17%
same,inhibition,[8],32.4%
same,inhibition,[9],14.3%
same,inhibition,[10],51.1%
same,inhibition,[11],6.27%
same,inhibition,[12],6.14%
same,inhibition,[13],3.13%
same,inhibition,[14],3.08%
same,inhibition,[15],3.12%
same,inhibition,[16],2.02%
same,inhibition,[17],0.99%
same,inhibition,[18],1.69%
same,inhibition,[19],3.98%
same,inhibition,[20],-1.5%
same,inhibition,[21],1.67%
same,inhibition,[22],1.34%
same,inhibition,[23],0.21%
same,inhibition,[24],-1.11%
same,inhibition,[25],-0.28%
same,inhibition,[26],4.06%
same,inhibition,[27],12.7%
same,inhibition,[28],63.5%
same,inhibition,[29],4.33%
same,inhibition,[30],-0.14%
same,inhibition,[31],1.64%
same,inhibition,[32],-1.04%
same,inhibition,[33],2.06%
same,inhibition,[34],14.4%
same,inhibition,[35],6.81%
same,inhibition,[36],41%
same,inhibition,[37],3.84%
same,inhibition,[38],5.56%
same,inhibition,[39],13.7%
same,inhibition,[40],57.1%
same,inhibition,[41],9.47%
same,inhibition,[42],52.3%
same,inhibition,[43],1.05%
same,inhibition,[44],0.84%
same,inhibition,[45],-2.86%
same,inhibition,[46],-0.63%
same,inhibition,[47],1.43%
same,inhibition,[48],4.49%
same,inhibition,[49],12.5%
same,inhibition,[50],42.2%
same,inhibition,[51],2.6%
same,inhibition,[52],13.1%
same,inhibition,[53],3.98%
same,inhibition,[54],4.15%
same,inhibition,[55],13.5%
same,inhibition,[56],52.3%
